This is a sample that favours compounds with a hit; in the whole collection about 4.5% have one here.
ssDAF12 agonist = activates DAF-12 receptor from parasite S. stercoralis; activation, % at 6.8 µM; HEK293 ssDAF-12/GRIP1 lit1-tk-luc reporter, luminescence; % of 3 µM dafachronic acid response; 370,000 tested, 1% active;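 active = activation above the mean over all tested compounds plus 3 SD, cut at about 0.9% in these data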;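 also: 0% = DMSO-only wells and 100% = 3 µM delta7-dafachronic acid wells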
DAX1 inh-1 = inhibitors of human orphan nuclear receptor DAX1 (NR0B1) | P51843 | HEK293 Gal4-DAX1 luciferase reporter, luminescence | inhibition, % at 6.75 µM | 340,000 tested, 0.99% active | AID 504766;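 active = inhibition above the mean over all tested compounds plus 3 SD, cut at about 4.2% in these data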;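 also: 0% = DAX1-transfected cells with DMSO and 100% = empty-vector control cells with DMSO; inhibition shows as a rise in luminescence from relieved DAX1 repression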
Target sequence (P51843 207-470 limits assumed): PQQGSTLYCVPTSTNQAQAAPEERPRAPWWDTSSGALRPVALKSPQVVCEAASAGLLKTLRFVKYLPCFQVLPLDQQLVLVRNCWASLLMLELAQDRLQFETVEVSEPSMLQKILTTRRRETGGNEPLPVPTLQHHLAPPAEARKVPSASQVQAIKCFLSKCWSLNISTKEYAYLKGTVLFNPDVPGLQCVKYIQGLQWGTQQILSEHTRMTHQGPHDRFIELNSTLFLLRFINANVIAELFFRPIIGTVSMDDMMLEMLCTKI
GAA850 FXN act = increases GAA850 frataxin promoter reporter activity. HEK293 lucGAA850 FXN promoter luciferase reporter, 24 h; percent of 10 µM SAHA response. activation, % at 6 µM. 360,000 tested, 0.56% active;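 active = activation above the average of all compounds screened plus 3 SD, cutoff fixed separately per campaign, cut at about 7.5% in these data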;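 also: 0% = DMSO wells and 100% = 10 µM SAHA wells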
DAX1 inh-2 = DAX1 (NR0B1) inhibition, primary screen. AID 652010. 370,000 tested, 1.1% active. HEK293T StAR-luciferase reporter, SF-1/DAX-1 repression relief. inhibition, % at 6.8 µM;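 active = inhibition above the mean over all tested compounds plus 3 SD, cut at about 3.6% in these data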;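 also: 0% = DAX-1 cells with DMSO and 100% = cells lacking DAX-1 with DMSO; higher inhibition means more luminescence from relief of DAX-1 repression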
hgDAF12 agonist = agonists of H. glycines DAF-12 nuclear receptor; HEK293 GAL4-hgDAF12 UAS-luciferase reporter, agonist luminescence; normalized to butyrate control; activation, % at 6.8 µM; 370,000 tested, 1.8% active;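 active = activation above a cutoff set at the mean of all screened compounds plus 3 SD, cut at about 10% in these data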;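 also: 0% = DMSO wells and 100% = sodium butyrate wells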
hcDAF-12 act = H. contortus DAF-12 activation, primary screen; HEK293 hcDAF-12 lit1-tk-luc reporter, luminescence; 0% DMSO, 100% Δ7-dafachronic acid; activation, % at 6.8 µM; 370,000 tested, 1.4% active;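 active = activation above the mean of all tested compounds plus 3 SD, cut at about 5.5% in these data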;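 also: 100% = response to 3 µM Δ7-dafachronic acid high control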
LXRb hcDAF ctr = activates human LXR-beta, counter-screen for hcDAF-12 agonists; shares compounds with hcDAF-12 act; HEK293 Gal4-LXR tk-luc reporter, luminescence, 24 h; normalized: DMSO 0%, positive control 100%; activation, % at 6.8 µM; 3,400 tested, under 10 active; AID 743027;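 active = mean percent activation of the reporter above a cutoff set as the average over tested compounds plus their standard deviation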
hcDAF12 conf = hcDAF-12 agonism, confirmation assay | 3,400 tested, 61% active | activation, % at 6.8 µM | shares compounds with hcDAF-12 act | HEK293 hcDAF-12 lit1-tk-luc reporter, luminescence; % of Δ7-dafachronic acid response;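 active = mean activation across triplicate tests above the threshold derived from the earlier primary screen, cut at about 5.5% in these data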;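 also: 0% = DMSO only wells and 100% = 3 µM Δ7-dafachronic acid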
* hit, by the source's call; / = not tested or not shown.

SMILES	ssDAF12 agonist	DAX1 inh-1	GAA850 FXN act	DAX1 inh-2	hgDAF12 agonist	hcDAF-12 act	LXRb hcDAF ctr	hcDAF12 conf
COC(=O)c1ccc(NC(=O)Nc2ccc3c(c2)nc(C)n3C)cc1	-1	0	-2	-1	2	-3	/	/
N#CC1(c2ccccc2)CCCN1C(=O)c1ccccc1Br (stereo not given)	0	0	0	0	-1	10*	0	2
COc1ccc2c(c1)CCc1c(C(=O)NCc3cccnc3)noc1-2	-1	2	0	0	0	0	/	/
O=C(Cc1cccs1)NCCc1ccc(F)cc1	-1	3	1	0	-2	2	/	/
Cc1ccnc(NC(=S)NC(=O)c2cccs2)c1	2.1*	4	5	4.3*	19*	14*	2	11*
Cc1cccc(CNC(=O)c2ccc3c(c2)N(C)CCS3)c1	-1	0	-1	-1	1	-1	/	/
COc1ccc(Cl)cc1-c1nc(-c2ccc(Br)o2)no1	1	0	1	0	4	8.2*	0	8.8*
CCC(C)(C)C1CCC2(CC1)NC(=O)N(CC(=O)NCCc1c[nH]c3ccccc13)C2=O (stereo not given)	0	1	-2	0	5	6.8*	0	3
Cc1ccc2nc(N3C(=O)C(O)=C(C(=O)c4ccc(C)o4)C3c3ccco3)sc2c1 (stereo not given)	1	0	3	4.1*	11*	8.1*	0	3
CCOC(=O)c1sc(NC(=O)c2ccc(C)o2)nc1C	0	1	3	4	11*	8.8*	1	8.6*
N#Cc1c(NC(=O)c2nc3ncccn3n2)sc2c1CCCCC2	-2	1	0	0	-5	-3	/	/
CCC1CCC(N2CCN(c3cccc(OC)c3)CC2)CC1 (stereo not given)	0	0	0	1	10	8.1*	0	1
COc1ccccc1NS(=O)(=O)c1ccc(C)c(NC(=O)NC2CCCCC2)c1	-1	-1	1	0	-3	-2	/	/
c1cncc(-c2noc(-c3cccc4ccccc34)n2)c1	1.2*	2	3	0	9	7.0*	1	16*
COc1ccc(-c2nnc(SCC(=O)Nc3ccc(S(=O)(=O)Nc4nccs4)cc3)n2-c2ccc(OC)cc2)cc1	-1	/	/	-1	1	-1	/	/
CCN(CC)c1ccc(/C=C(/C#N)C(=O)NC(C)C)o1	-1	1	3	1	8	0	/	/
O=C(N/N=C/c1c[nH]c2ccccc12)C1CC1c1ccccc1 (stereo not given)	-1	-1	0	-2	-2	9.2*	0	1
CN(C)S(=O)(=O)c1ccc(-c2csnn2)s1	-1	0	-2	0	0	-1	/	/
C/C(=N\NC(=O)c1n[nH]c2c1CCC2)c1ccco1	0	/	1	1	8	11*	1	5
Cc1cnc(NC(=O)C2COc3ccccc3O2)s1 (stereo not given)	-1	-3	-1	1	4	9.2*	1	7.2*
COc1cccc(-c2cc(C(=O)Nc3ccccc3)c3ccccc3n2)c1	-1	/	1	0	-2	2	/	/
c1ccc(-c2cnnc(-c3ccccn3)n2)cc1	-1	2	2	2	5	7.1*	0	2

Assay outcomes from PubChem BioAssay.
